# Compound activity from PubChem.
# Compounds with a hit are over-represented: about 1.3% of the library has one in this group of screens.
# PKA-R2B activ: activators of human PKA-R2B complex | P22694+P31323 | PKA-R2B holoenzyme dissociation, Cy5-IP20 fluorescence polarization; R2B truncated from residue 108, S112A mutant; 0% DMSO only, 100% 113 µM cGMP | activation, % at 11.4 µM | actives 0.079% (n = 340,000) | AID 504700;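 active = activation above a cutoff set at the mean over all compounds plus 3 SD, cut at about 18% in these data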;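 note: higher means more holoenzyme dissociation and a rise in polarization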
# IDE inh: cellular human IDE inhibition. inhibition, % at 5.59 µM. actives 0.41% (n = 320,000). AID 434962. P14735. HEK cells, FAbetaB cleavage, fluorescence polarization;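 active = percent inhibition above the average of all tested compounds plus 3 SD, set per screening campaign, cut at about 16% in these data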;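 note: IDE supplied by intact live HEK cells; FP after avidin binding of uncleaved biotin substrate so inhibition keeps polarization high; 0% = DMSO wells and 100% = 60 µM reference IDE inhibitor Ii1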
# Target sequence (P14735 whole entry, looked up): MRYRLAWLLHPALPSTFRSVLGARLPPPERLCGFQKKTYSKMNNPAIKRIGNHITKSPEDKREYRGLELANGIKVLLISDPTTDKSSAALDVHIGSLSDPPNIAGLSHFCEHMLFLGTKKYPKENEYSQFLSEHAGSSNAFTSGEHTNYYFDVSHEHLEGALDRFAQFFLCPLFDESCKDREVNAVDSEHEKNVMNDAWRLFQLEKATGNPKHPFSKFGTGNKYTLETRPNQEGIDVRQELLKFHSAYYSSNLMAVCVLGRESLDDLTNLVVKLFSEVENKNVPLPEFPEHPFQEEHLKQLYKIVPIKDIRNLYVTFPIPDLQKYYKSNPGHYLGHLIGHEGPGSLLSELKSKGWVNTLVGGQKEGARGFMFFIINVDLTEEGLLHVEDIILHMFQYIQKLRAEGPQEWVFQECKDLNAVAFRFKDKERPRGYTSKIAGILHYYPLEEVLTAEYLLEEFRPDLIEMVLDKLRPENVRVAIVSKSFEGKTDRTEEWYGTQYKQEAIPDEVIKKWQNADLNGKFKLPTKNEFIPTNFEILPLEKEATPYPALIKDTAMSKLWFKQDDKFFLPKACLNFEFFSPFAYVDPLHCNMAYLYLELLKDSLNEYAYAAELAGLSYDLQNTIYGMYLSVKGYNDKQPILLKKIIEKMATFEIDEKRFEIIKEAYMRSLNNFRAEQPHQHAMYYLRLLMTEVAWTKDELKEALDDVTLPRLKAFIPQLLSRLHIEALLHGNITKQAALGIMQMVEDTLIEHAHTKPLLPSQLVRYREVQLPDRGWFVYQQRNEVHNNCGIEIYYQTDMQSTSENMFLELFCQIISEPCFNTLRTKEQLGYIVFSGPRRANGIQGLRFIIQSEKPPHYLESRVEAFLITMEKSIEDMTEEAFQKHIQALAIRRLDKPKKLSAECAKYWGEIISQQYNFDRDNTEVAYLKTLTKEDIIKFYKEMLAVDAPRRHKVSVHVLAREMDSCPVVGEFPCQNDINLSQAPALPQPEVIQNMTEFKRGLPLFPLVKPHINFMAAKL
# IDE cell activ: activators of human insulin-degrading enzyme in cells; HEK cells, FAbeta-B cleavage, fluorescence polarization; 0% vehicle, 100% cell-free pure enzyme wells; activation, % at 5.96 µM; actives 0.073% (n = 340,000); AID 493087;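 active = activation above the mean of all tested compounds plus 3 SD, set per screening campaign, cut at about 17% in these data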
# Rin1 Abl inh: inhibitors of human Rin1-Abl protein interaction | P00519+Q13671 | actives 0.4% (n = 360,000) | TR-FRET Rin1/Abl binding, biochemical | inhibition, % at 7.35 µM; in the data active = inhibition above about 5%, passing the limit was not always enough
# E coli Lon inh: E. coli protease La inhibition; P0A9M0; purified E. coli Lon protease, fluorescence polarization; inhibition, % at 7.94 µM; actives 0.42% (n = 360,000); AID 602123; in the data active = inhibition above about 13%, passing the limit was not always enough;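 note: 0% = enzyme with probe and DMSO and 100% = no enzyme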
# PKA-R1A act: activators of PKA-R1A complex; activation, % at 11.4 µM; P00514+P68181; actives 0.083% (n = 340,000); PKA-R1A dissociation, Cy5-IP20 fluorescence polarization; scaled: DMSO 0%, 113 µM cGMP 100%; AID 504707;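 active = percent activation above the mean of all tested compounds plus 3 SD, cut at about 19% in these data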;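 note: higher means more PKAc released from R1A so a rise in polarization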
# Rin1-Abl confirm: confirmation of inhibitors of human Rin1-Abl interaction; inhibition, % at 7.35 µM; AID 602124; actives 49% (n = 1,300); TR-FRET Rin1-Abl binding, purified proteins; shares compounds with Rin1 Abl inh
# GFP quench: counter-screen for Rin1-Abl inhibitors: GFP fluorescence quenchers; shares compounds with Rin1 Abl inh; inhibitors/quenchers counterscreen; inhibition, % at 6.75 µM; actives 8.5% (n = 1,300);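 note: ABL1-eGFP fusion protein alone without its partner RIN1-SBP; 0% = protein with vehicle and 100% = wells lacking protein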
# GFP quench DR: GFP fluorescence interference dose response; shares compounds with Rin1 Abl inh; 230 tested, under 10 active; GFP fluorescence interference/quenching counterscreen; IC50, µM; AID 602182; call rule not given here;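 note: ABL1-eGFP fusion protein alone without its RIN1 binding partner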
# Active calls of the source: *; x = not tested or not shown. Cut-off read from the data, not from the text of the source, unless noted: active = inhibition above about 6.5%; inactive = the rest.
SMILES,PKA-R2B activ,IDE inh,IDE cell activ,Rin1 Abl inh,E coli Lon inh,PKA-R1A act,Rin1-Abl confirm,GFP quench,others
COc1ccc(/C=N/N2C(=O)CN(C(=O)c3ccccc3)C2c2ccc(OC)cc2)cc1 (stereo unspecified),x,0,x,5.8*,1,x,-4,-1,
Cn1c(O)c(/C=N/Nc2ccccc2)c(=O)n(C)c1=O,15,-1,1,-19,1,1,x,x,
CCNC(=O)CN1C(=O)NC2(CCOc3ccccc32)C1=O (stereo unspecified),-3,1,7,0,-4,-2,x,x,
O=C(/C=C/c1ccc(Cl)cc1)N1CCOCC1,10,1,-7,0,-2,-5,x,x,
C[C@H]1CCCCO[C@@H](CN(C)S(=O)(=O)c2ccc(Cl)cc2)[C@@H](C)CN([C@@H](C)CO)C(=O)c2cc(NS(=O)(=O)c3ccccc3)ccc2O1,-11,x,x,-2,6,-7,x,x,
Nc1ccc(CCc2ccccn2)cc1,-8,x,-3,1,-7,0,x,x,
[O-]C(=C(C(=S)Nc1cccc2ccccc12)[n+]1cccc(CO)c1)c1ccc(Cl)s1,4,x,-4,13*,-22,-5,0,0,
C=CCn1c(SCC(=O)NC(=O)c2cccc([N+](=O)[O-])c2)nnc1-c1ccccc1,-6,3,7,-1,8,-2,x,x,
O=C(c1ccccc1)c1ccc(OCC(O)CN2CCCCC2)cc1 (stereo unspecified),5,-1,0,1,0,12,x,x,
O=C(NCc1ccco1)c1c(F)cccc1Cl,-1,2,0,-5,6,-5,x,x,
CC1NC(=O)NC1CCCCCC(=O)Nc1ccc(F)c(Cl)c1 (stereo unspecified),-6,14,-27,86*,-9,0,97*,0,GFP quench DR=>67
O=C(CSc1nnnn1-c1ccc2c(c1)OCCO2)N1CCc2ccccc21,-2,-1,-2,6,-11,3,x,x,
Oc1c(CN2CCCCC2)cc(COCc2ccccc2)c2cccnc12,-3,0,5,14*,1,-6,6,1,
CC1=Nc2ccccc2NC(=O)C1Sc1nnc(C)s1 (stereo unspecified),-1,-1,-1,6.4*,-6,-2,3,1,
O=C(Nc1ccc(Cl)cc1)NC1CCCC1Cc1ccco1 (stereo unspecified),5,8,2,8.4*,-8,4,-2,3,
Nc1ccc2ccc(O)cc2c1,-2,x,3,0,-5,-8,x,x,
CCCOc1ccc(/C=N\NC(=O)CCc2n[nH]c(=O)[nH]c2=O)cc1OC,-8,-1,-1,7.8*,3,0,8.8*,0,
CCN(C(=O)Cc1ccc(NC2=NC3CS(=O)(=O)CC3S2)cc1)c1ccccc1 (stereo unspecified),-11,9,-16,15*,-2,-1,11*,-1,
COc1ccc(C(=O)NCCn2ccc3ccccc32)cc1OC,0,2,9,-1,0,-7,x,x,
CC(C)c1cc(C(=O)OCC(=O)NC(=O)NCc2ccco2)c(O)c(C(C)C)c1,-2,-2,-1,2,-2,-14,x,x,
CCOC(=O)C1CCCN(Cc2ccccc2OCC)C1 (stereo unspecified),-3,0,0,9.4*,3,-11,0,0,
CC1(C)CC(=O)C=C(Nc2ccccc2N)C1,-5,-1,-2,1,19,-4,x,x,
Cc1nc(Nc2cccc(O)c2)c2c3c(sc2n1)CCC3,-10,-2,8,46*,-7,-2,45*,-1,GFP quench DR=>68
Cc1nc(N/N=C/c2ccc(O)cc2O)cc(N2CCOCC2)n1,5,6,0,36*,3,-2,44*,-2,GFP quench DR=>68
Cc1cc(-c2ccccc2)nc(N/N=C/c2ccc(O)cc2O)n1,-7,-1,-3,11*,-5,-5,11*,-2,
SMILES,PKA-R2B activ,IDE inh,IDE cell activ,Rin1 Abl inh,E coli Lon inh,PKA-R1A act,Rin1-Abl confirm,GFP quench,others
COc1ccc(OC)c(CCNC(=O)Cc2ccc(NC3=NC4CS(=O)(=O)CC4S3)cc2)c1 (stereo unspecified),1,11,-20,11*,-4,2,13*,-1,
O=C(O)/C=C/C(=O)Nc1ccc(-n2ccc(C(F)(F)F)n2)cc1,-5,2,-2,6.4*,1,4,0,1,
CC1CCCC(NC(=O)CCCn2c(=O)[nH]c3cc(Cl)ccc3c2=O)C1C (stereo unspecified),8,5,-2,0,2,-8,x,x,
CCOC(=O)C1=C(C)N(C)C(=O)NC1c1cc2c(cc1[N+](=O)[O-])OCO2 (stereo unspecified),-3,5,0,8.7*,12,-10,7.4*,1,
CCC(C)n1c(NC(=O)c2ccccc2)c(C#N)c2nc3ccccc3nc21 (stereo unspecified),13,2,-4,14*,-27,-2,3,0,
COc1cc(-c2ccccc2)[nH]c(=S)n1,3,-1,-10,1,0,-9,x,x,
Oc1c(CN2CCCCC2)ccc2cccnc12,0,x,4,34*,-7,1,5,4,
CCOC(=O)C1=C(C)NC(=O)CC1c1ccccc1 (stereo unspecified),-1,-2,9,1,-3,-7,x,x,
CCOc1cc(/C=C2/C(=O)N(c3ccccc3)N=C2C)ccc1OC(=O)c1ccco1,-4,2,3,19*,-6,-7,-4,-4,
Cc1nnc(N/N=C/c2ccc(Br)cc2)n1N,5,4,4,6.7*,-12,-4,-4,-2,
O=C(Cc1ccc(NC(=O)C2CCN(C(=O)C3CCC3)CC2)cc1)Nc1ccc(C(=O)N2CCOCC2)cc1,-2,x,4,23*,-5,-4,21*,0,GFP quench DR=>67
O=C(NCc1ccc(F)cc1)C1CCN(S(=O)(=O)N2CCOCC2)CC1,10,4,-1,8.4*,-4,-10,1,1,
